In PubChem BioAssay one finds composite z-score and composite Z-score data, which are given here for eleven compounds.

One test deals with Albumin (Bos taurus) (UniProt P02769). Kind of test: compounds binding labelled BSA control protein – biochemical, small-molecule microarray, Alexa647 label, 635/667 nm fluorescence, artefact control for SMM control protein annotation, profiling panel (AID 1118).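 Also: score merges 667 nm emission intensity and signal-to-noise per printed compound spot.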 As to conditions: BSA-A647 binding, fluorescence 635 nm, higher = more signal.
Albumin (Bos taurus), sequence (P02769 whole entry, looked up): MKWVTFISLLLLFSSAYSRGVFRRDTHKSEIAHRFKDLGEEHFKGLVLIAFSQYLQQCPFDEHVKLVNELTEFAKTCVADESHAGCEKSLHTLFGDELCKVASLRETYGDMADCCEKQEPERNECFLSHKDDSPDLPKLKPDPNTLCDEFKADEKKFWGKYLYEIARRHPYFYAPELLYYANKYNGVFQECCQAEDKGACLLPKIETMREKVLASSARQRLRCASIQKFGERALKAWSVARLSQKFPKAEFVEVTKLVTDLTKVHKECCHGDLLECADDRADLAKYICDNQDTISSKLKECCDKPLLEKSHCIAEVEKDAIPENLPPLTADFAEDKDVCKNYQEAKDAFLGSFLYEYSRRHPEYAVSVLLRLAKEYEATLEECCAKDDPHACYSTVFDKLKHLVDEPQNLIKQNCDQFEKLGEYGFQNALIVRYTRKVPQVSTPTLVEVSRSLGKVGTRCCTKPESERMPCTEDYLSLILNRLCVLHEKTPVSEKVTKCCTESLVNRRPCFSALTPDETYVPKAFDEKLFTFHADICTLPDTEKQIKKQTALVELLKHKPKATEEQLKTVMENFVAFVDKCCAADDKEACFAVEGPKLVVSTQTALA
A short description of test [1]: probe aXIP binding to arrayed compounds – biochemical, NeuroSMM set, 635/667 nm fluorescence, primary screen (AID 1119).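 Also: probe is the protein aXip251-270 applied at 1 µg/mL to compound-printed slides; binding of probe to printed compounds measured as 667 nm fluorescence plus signal to noise.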 To be noted: small-molecule microarray, higher = more signal, called active from +8 up or from −8 down.
Test [2] is described as follows: probe aNOTCH3 binding on compound microarray – biochemical, small-molecule microarray, 635/667 nm fluorescence, primary screen (AID 1120).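 Also: probe is a biotin-tagged antibody raised against NOTCH3 rather than NOTCH3 protein; score merges spot fluorescence near 667 nm with spot signal to noise.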 As to conditions: higher = more signal.
A short description of test [3]: probe aNOTCH2 binding on compound microarray – biochemical, small-molecule microarray, 635/667 nm fluorescence, primary screen (AID 1121).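 Also: score merges feature fluorescence read at 667 nm with its signal to noise.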 To be noted: higher = more signal.
Test [4] deals with Carbonic anhydrase 2 (Homo sapiens) (UniProt P00918). Kind of test: compounds binding carbonic anhydrase 2 – biochemical, small-molecule microarray, Alexa647-labelled CAII, profiling panel (AID 1122). To be noted: CAII-A647 binding fluorescence, higher = more signal.
The nature of test [5]: COS7 lysate on small-molecule microarray, probe aHis, 635 nm (AID 1123).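 Also: z-score combines 667nm fluorescence intensity with signal-to-noise per printed compound spot.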 To be noted: COS7 cell lysate, fluorescence, higher = more signal.
The nature of test [6]: probe aLAP1 signal on lysate-treated microarray – cell lysate, small-molecule microarray, COS7 lysate, primary screen (AID 1124).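 Also: lysate comes from COS7 cells expressing LAP1 and is applied at 0.3 µg/mL; score merges spot fluorescence near 667 nm with signal-to-noise over triplicate slides.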 To be noted: probe aLAP1, fluorescence, higher = more signal.
Another test has as its system Sam68 (KHDRBS1). The test can be described thus: compounds binding KHDRBS1 protein – biochemical, small-molecule microarray, 635 nm fluorescence, primary screen (AID 1125).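 Also: score merges 667 nm channel intensity with signal to noise over triplicate slides.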 To be noted: higher = more signal.
Test [7] concerns Chordin-like protein 2 (CHRDL2). Kind of test: compounds binding chordin-like 2 – biochemical, small-molecule microarray, 635 nm fluorescence, primary screen (AID 1126).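 Also: printed compound slides probed with Chrdl2 protein at 4 µg/mL for 1 h at 4 C; score merges 667 nm emission intensity with signal to noise over three replicate slides.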 To be noted: fluorescence 635 nm, higher = more signal.
Test [8] addresses Concanavalin-A (Canavalia ensiformis) (UniProt P02866). Kind of test: compounds binding concanavalin A lectin – biochemical, small-molecule microarray, Alexa647 label, 635 nm, artefact control for SMM control protein annotation, primary screen (AID 1127).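 Also: z combines 667 nm emission intensity with signal-to-noise across three replicate slides.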 To be noted: ConA-A647 binding fluorescence, higher = more signal.

The source made the active and inactive calls.

Concanavalin-A (Canavalia ensiformis), sequence (P02866 whole entry, looked up): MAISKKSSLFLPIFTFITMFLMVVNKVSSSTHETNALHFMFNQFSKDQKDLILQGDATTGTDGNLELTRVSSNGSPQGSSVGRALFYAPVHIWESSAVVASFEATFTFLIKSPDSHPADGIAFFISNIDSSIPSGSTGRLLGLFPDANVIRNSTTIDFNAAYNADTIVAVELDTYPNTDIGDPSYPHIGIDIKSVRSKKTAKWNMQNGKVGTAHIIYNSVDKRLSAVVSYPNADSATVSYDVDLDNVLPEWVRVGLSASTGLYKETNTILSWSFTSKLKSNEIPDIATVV

In the case of `COc1ccc(CCNC(=O)[C@@H]2c3ccccc3C(=O)N(Cc3ccc(OC(F)(F)F)cc3)[C@H]2c2ccc(CO)cc2)cc1`, the composite z-score in the test with Albumin (Bos taurus) is 0.59; in test [2], -0.0077; in [3], -0.0029; in test [4], 0.497; in test [5] it was 1.53; in test [6], 0.983. For the same compound, the values for the composite z-score (in the test with Sam68 (KHDRBS1); in test [7]; in [8]) were 1.07, 0.0372 and 0.485, respectively. Further, the composite Z-score in test [1] is -0.313 (inactive).
Consider `O=c1oc(-c2ccccc2)nc2cc(Br)ccc12`, for which the composite z-score with Albumin (Bos taurus) is -0.163; in test [2], -0.0647; in [3] it was -0.0984; in [4] it was -0.0912; in test [5], 0.704; in [6], 0.107. Further, the composite z-score in the test on Sam68 (KHDRBS1) came out at 0.0872; in test [7], 0.875; in test [8], 0.666. The composite Z-score in test [1] was -0.12 (inactive).
`CCOC(=O)C1=CC[C@@H](c2ccccc2)N(S(=O)(=O)c2ccc(C)cc2)[C@H]1C(=O)OCC`: the composite z-score with Albumin (Bos taurus) was 0.744; in test [2] it was 0.421; in test [3], 0.144; in test [4] it was 0.413; in test [5], 1.22; in [6], 0.748. The figures for the composite z-score (in the test with Sam68 (KHDRBS1); in test [7]; in [8]) were 1.12, -0.361 and -0.515, respectively. Moreover, in [1], the composite Z-score was 0.615 (inactive).
`COC(=O)[C@@]1(Cc2ccccc2)[C@H]2c3cc(C(=O)N4CCCC4)n(Cc4ccc(C)o4)c3C[C@H]2CN1C(=O)c1ccccc1`: the composite z-score was found to be 0.905 with Albumin (Bos taurus); 0.415 in test [2]; 0.0263 in [3]; 0.787 in test [4]; 0.597 in test [5]; 0.487 in test [6]. The composite z-score in the test with Sam68 (KHDRBS1) was 0.17; in test [7], -0.589; in [8], -0.289. Further, the composite Z-score in test [1] is -0.56 (inactive).
Consider `O=C1O[C@@H](c2ccccc2)[C@@H](c2ccccc2)N2[C@@H](c3ccc(O)cc3)[C@]3(C(=O)Nc4ccc(C#CC5(O)CCCCCC5)cc43)[C@@H](C(=O)N3CCCCCCC3)[C@H]12`, for which the composite z-score turned out to be 0.748 with Albumin (Bos taurus); 2.12 in test [2]; 1.06 in [3]; 0.742 in [4]; 3.88 in test [5]; 0.894 in test [6]. The composite z-score in the test with Sam68 (KHDRBS1) was determined as 1.33; in [7] it was 1.55; in test [8] it was 1.12. Further, the composite Z-score in [1] was 6.76 (inactive).
Consider `COCCOC(=O)N1C(=O)[C@@]2(c3cc(C#CCNC(N)=O)ccc31)[C@H](c1ccccc1OCCO)N1[C@H](c3ccccc3)[C@H](c3ccccc3)OC(=O)[C@H]1[C@@H]2C(N)=O`, for which the composite z-score in the test with Albumin (Bos taurus) was -0.117; in [2] it was -0.0345; in [3] it was -0.148; in [4], 0.475; in test [5], -0.726; in test [6], 0.177. In addition, the composite z-score worked out at 1.22 with Sam68 (KHDRBS1), 0.616 in test [7] and 1.18 in test [8]. Besides, the composite Z-score in test [1] is -0.479 (inactive).
As to `C=CC[C@@]1(C(=O)NCC(O)CO)N=C(c2ccc(OCCCO)cc2)O[C@@H]1c1ccccc1N=[N+]=[N-]` (stereo not given in full), the composite z-score was found to be 1.04 in the test with Albumin (Bos taurus); 0.266 in [2]; 0.0007 in test [3]; 0.778 in test [4]; 3.7 in test [5]; 1.02 in test [6]. Besides, the composite z-score in the test on Sam68 (KHDRBS1) is 0.931; in test [7] it was -0.982; in test [8] it was 0.97. Besides, in [1], the composite Z-score is 0.338 (inactive).
With `CN(C)CCCCCCNC(=O)[C@H]1C[C@H]2C(=O)N[C@@H](CCCCN)C(=O)N2[C@H]1c1ccc(O)cc1`, the composite z-score with Albumin (Bos taurus) was 0.987; in test [2], 1.78; in [3], 0.657; in [4], 0.586; in test [5], 4.3; in test [6], 1.16. In addition, the composite z-score was found to be 1.34 in the test on Sam68 (KHDRBS1), 1.45 in [7] and 1.25 in [8]. Besides, the composite Z-score in test [1] was 5.54 (inactive).
As to `O=C(NCc1ccccc1)[C@]1(CCS(=O)(=O)c2ccccc2)N=C(c2ccc(OCCCO)cc2)O[C@@H]1c1ccccc1`, the composite z-score with Albumin (Bos taurus) was 0.714; in test [2] it was 0.296; in [3], -0.048; in test [4], 0.555; in test [5] it was 0.751; in [6] it was 0.379. For the same compound, the results for the composite z-score (with Sam68 (KHDRBS1); in test [7]; in [8]) were 1.31, 0.205 and 1.08, respectively. For the same compound, in [1], the composite Z-score is 0.235 (inactive).
Consider `CCCCC=C[C@@H](NC(=O)c1ccc(C(=O)OC)cc1)c1ccccc1`, for which the composite z-score in the test with Albumin (Bos taurus) is 0.924; in [2] it was 0.313; in [3] it was -0.171; in test [4], 0.235; in test [5], 1.81; in [6], 0.327. Also, the composite z-score with Sam68 (KHDRBS1) was 1.15; in [7], -0.14; in test [8] it was 0.887. The composite Z-score in test [1] is -0.213 (inactive).
`CCOC(=O)C1=C[C@@H](C(C)C)N(S(=O)(=O)c2ccc(C)cc2)[C@H]1c1ccc(C(C)C)cc1`: the composite z-score with Albumin (Bos taurus) was 0.822; in test [2] it was 0.0538; in test [3], -0.0148; in test [4], 0.39; in test [5], 1.81; in test [6] it was 0.586. For the same compound, the composite z-score turned out to be 1.31 in the test on Sam68 (KHDRBS1), 0.241 in [7] and 1.07 in [8]. Moreover, the composite Z-score in test [1] is 0.376 (inactive).
